# Compounds with a hit are over-represented: about 5.3% of the library has one in this group of screens.
# SUMO Mot1 rescue: SUMOylation pathway inhibition by Mot1-301 growth rescue | S. cerevisiae Mot1-301 growth rescue, ATP luminescence, 38.5C; percent above DMSO median, 100 means doubled | 1% of 320,000 active | growth rescue, % at 18.8 µM;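 active = every valid replicate shows activation above 250% relative to neutral control wells; inactive = the rest, any valid replicate at or below 250%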;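 also: OY570 slx delta 5 strain wells were the positive control but not used for scaling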
# HIF activator: HIF pathway transcriptional activation; U2OS HRE-luciferase reporter, luminescence; normalized: DMSO 0%, desferrioxamine 100%; activation, % at 7.5 µM (by protocol); 0.32% of 300,000 active;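 active = mean activation of at least 10% of the iron chelator positive control signal, with at least half of replicates also reaching 10%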
# ALR inh: blocks human ALR sulfhydryl oxidase activity; P55789; purified ALR, DTT oxidation, H2O2 HRP-luminol luminescence; inhibition, % (concentration not given with the values); 3.8% of 290,000 active;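 active = mean replicate inhibition above about 79%, with every replicate also reaching it, limit read from the data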
# Target sequence (P55789 whole entry, looked up): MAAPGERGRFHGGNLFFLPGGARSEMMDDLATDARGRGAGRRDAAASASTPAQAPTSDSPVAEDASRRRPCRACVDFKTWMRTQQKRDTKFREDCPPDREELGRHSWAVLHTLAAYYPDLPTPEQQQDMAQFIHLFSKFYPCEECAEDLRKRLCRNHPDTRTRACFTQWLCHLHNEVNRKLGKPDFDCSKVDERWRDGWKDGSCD
# PfM18AAP inh: blocks P. falciparum M18 aspartyl aminopeptidase; recombinant PfM18AAP, H-Glu-NHMec fluorogenic cleavage; inhibition, % at 7.35 µM; 1.2% of 290,000 active; AID 1822;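 active = inhibition above the campaign mean inhibition over all tested compounds plus 3 SD, cut at about 28% in these data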;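 also: 0% = plate median of test compound wells and 100% = 2 mM ZnCl2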
# Starred values were filed as active, the others as inactive; · = no result shown; + = active, no number.
SMILES,SUMO Mot1 rescue,HIF activator,ALR inh,PfM18AAP inh
CSC(=NC#N)N1CCN(c2ccc(Cl)cc2)CC1,·,0.6,97.3*,4.3
COc1cc(/C=C2/SC(=Nc3ccc(O)cc3)NC2=O)cc(OC)c1O,-14.8,-0.2,22.2,32.6*
CCN(CC)S(=O)(=O)c1ccc2[nH]c(=O)cc(C(=O)NCc3ccccc3)c2c1,250.9,-0.7,-1.5,2.0
Cc1ccc(S(=O)(=O)NCC(=O)OCC(=O)N(C)C2CCCCC2)cc1,-5.0,·,·,·
COc1ccc(NC2CCCN(C(=O)CCN3Cc4ccccc4C3=O)C2)cc1 (configuration not stated),8.0,-0.5,99.0*,-1.2
CCCOc1cccc(C2C(C(=O)c3ccc(C)o3)=C(O)C(=O)N2c2nc(C)c(C(C)=O)s2)c1 (configuration not stated),4.0,-0.3,97.1*,17.4
N#CCC(=O)Nc1ccc(C(=O)OCC(=O)c2ccc3c(c2)OCCO3)cc1,·,3.7,63.5,-12.4
Nc1ccc(C(=O)N/N=C\C=C\c2ccc([N+](=O)[O-])cc2)cc1,·,-0.6,-11.6,4.2
O=C(Nc1nn[nH]n1)c1cc(-c2ccc(Cl)c(Cl)c2Cl)nc2ccccc12,-13.3,-0.4,-2.3,-2.4
O=[N+]([O-])c1cccc(N=NN(CCO)c2cccc([N+](=O)[O-])c2)c1,30.1,-0.1,-1.9,1.6
CCc1ccc(NC(=O)C2CCCN2S(=O)(=O)c2ccc3c(c2)C(C)(C)C(=O)N3C)cc1 (configuration not stated),0.4,-0.2,-4.7,3.9
C=CCN(c1ccccc1)S(=O)(=O)c1cc2c(cc1C)N(C)CCO2,23.0,-0.1,97.0*,5.3
N=C(N)c1ccc(OCCCCCOc2ccc(C(=N)N)cc2)cc1,122.7,2.3,-26.7,-0.1
O=c1c2sccc2nc(SCc2cc(=O)n3ccccc3n2)n1Cc1ccccn1,33.0,2.0,-3.0,-3.9
O=C(O)c1ccc(N/N=C/c2ccc3c(c2)OCO3)cc1,86.1,-3.4,98.7*,13.3
NC(=O)COC(=O)C12CC3CC(CC(O)(C3)C1)C2,0.7,0.2,-1.4,0.4
CC(=O)Nc1ccc(SCC(=O)Nc2cc(C(C)(C)C)nn2-c2ccccc2)cc1,9.2,-0.3,89.4*,-2.9
COc1ccc(NC(=O)CSCC(=O)Nc2sccc2C#N)cc1,-7.9,-1.7,99.1*,·
C/C=C\C=C/C(=O)Nc1cccc(C2=NOC3(C2)C[C@H](C(N)=O)N(C(=O)Cc2ccc([N+](=O)[O-])cc2)C3)c1 (some centres not stated),-14.0,-4.3,-0.3,·
CCCc1c(C(=O)NNc2ccccc2OC)cnn1-c1ccccc1,1.3,0.4,88.0*,17.0
O=C(CSc1nnc(-c2ccc(O)cc2)n1-c1ccccc1)CC(=O)Nc1ccccc1,-5.0,1.1,-8.4,32.8*
COc1cc(OC)c(NC(=O)CNC(=O)Cn2ccc3ccccc3c2=O)cc1Cl,80.1,-0.4,0.4,-10.2
O=C(CSc1ncn[nH]1)NCCc1ccccc1,45.3,-0.2,-0.8,9.4
CCN(CC)c1ccc(/C=N/NC(=O)Nc2nonc2N)cc1,-16.7,1.1,98.5*,12.1
CCc1ccc(NC(=S)N2CCN(c3cccc(OC)c3)CC2)cc1,-11.3,-0.1,-8.0,9.6
SMILES,SUMO Mot1 rescue,HIF activator,ALR inh,PfM18AAP inh
Cc1cc(C)nc(-n2nc(C)cc2Nc2ccccc2)n1,-2.1,-0.1,98.3*,-1.2
O=C(NCCc1csc(-c2cccc(F)c2)n1)c1ccco1,32.4,16.0*,-3.0,1.3
CC(C(=O)NCC1CCCCC1)N(C)CC(=O)Nc1ccc(N2CCOCC2)cc1 (configuration not stated),298.5,0.1,91.7*,-5.7
O=C(CNc1cc([N+](=O)[O-])ccc1NCCO)Nc1cccc(S(=O)(=O)N2CCCCC2)c1,0.5,·,97.2*,·
CN(C)S(=O)(=O)c1cccc(NC(=S)N/N=C/c2ccco2)c1,-9.3,0.2,16.9,12.8
NC(=S)N=Nc1c(O)n(CCCl)c2ccccc12,-32.1,-0.1,3.4,9.8
CC(C)CN1C(=O)NC(NS(=O)(=O)c2ccc(N)cc2)(C(F)(F)F)C1=O (configuration not stated),-2.1,0.4,98.6*,-0.7
O=S(=O)(c1cccc(-c2n[nH]c(=S)n2-c2ccccc2Cl)c1)N1CCOCC1,146.8,·,98.9*,·
Cc1cc(C)n(-c2ccc(C(=O)N3CCN(S(=O)(=O)c4ccc(Cl)cc4)CC3)cc2)n1,0.1,·,-1.7,·
O=C(CSc1nccc(=O)[nH]1)Nc1ccc2c(c1)OCCO2,-6.5,-0.2,98.3*,2.9
COc1ccc(NC2=C(C(C)=O)C(c3ccc(N(C)C)cc3)C(C(C)=O)C(C)(O)C2)cc1 (configuration not stated),40.0,0.7,91.2*,11.4
CN(C)NC(=S)NC(=O)C12CC3CC(CC(C3)C1)C2,21.4,0.0,92.1*,10.8
O=C1C[C@H](c2ccc(O)cc2)Oc2cc(O[C@@H]3O[C@H](CO)[C@@H](O)[C@H](O)[C@H]3O)cc(O[C@@H]3O[C@H](CO)[C@@H](O)[C@H](O)[C@H]3O)c21,7.6,·,48.9,·
OCCCNC(=S)Nc1ccc(Oc2ccccc2)cc1,-12.9,0.3,·,-2.7
CCN(CC)C(=O)CSc1nnc2nnc3cc(OC)ccc3n12,5.7,-0.5,-10.1,-1.1
O=C(NCc1ccccn1)C1CCCCC1,-2.9,-0.7,0.6,8.2
O=C(COC(=O)c1ccc2c(c1)OCCO2)Nc1cc(Cl)ccc1Cl,320.9*,0.4,8.2,4.0
CC(C)c1ccc(NC(=O)CSc2nc(=O)n(CCCN3CCOCC3)c3c2CCCC3)cc1,-4.3,-0.2,99.0*,·
CCN(CC)C(=O)CSc1nnc(-c2cc3ccccc3cc2O)n1CC,3.7,0.1,84.8*,9.7
CN(C)CCC(=O)N1c2ccccc2Sc2ccc(C(F)(F)F)cc21,-12.5,0.9,97.6*,6.1
CSc1ccc(NS(=O)(=O)c2ccc(-n3cnnn3)cc2)cc1,0.8,-0.8,1.6,0.1
NC(=O)N(N)c1nc(N2CCCC2)nc(N2CCCC2)n1,-15.4,·,8.8,·
CCN(CC)c1ccc(C2CC(=O)NC3=C2C(=O)CC(C)(C)C3)cc1 (configuration not stated),31.4,-0.2,95.5*,8.7
Cc1cc(C)cc(N(CC(=O)Nc2ccccc2)C2=NC3CS(=O)(=O)CC3S2)c1 (configuration not stated),-16.8,0.1,98.4*,6.2
CCCn1c(N)c(NCCN2CCOCC2)c(=O)[nH]c1=O,-3.5,-3.0,99.4*,-8.7
SMILES,SUMO Mot1 rescue,HIF activator,ALR inh,PfM18AAP inh
O=C(COC(=O)CNC(=O)c1ccc(Cl)cc1)Nc1ccc2c(c1)OCCO2,-21.1,-0.6,-1.5,-3.7
O=C(N/N=C/c1ccc(O)c(O)c1)C1CC1,-14.6,·,99.1*,·
Cc1ccc(CNS(=O)(=O)c2cn(C)c(=O)n(C)c2=O)cc1,0.2,-0.3,-0.6,-2.9
Cc1ccc(S(=O)(=O)/N=C2/C=C(Sc3ncn[nH]3)C(=O)c3ccccc32)cc1,-32.5,·,-28.2,51.2*
Cc1ccccc1-c1cccc([C@@H]2C[C@H]3CN(Cc4cccnc4)C(=O)[C@]34CCCN24)c1,6.8,-0.1,-8.5,-3.1
c1cc(C(c2nnnn2C2CCCC2)N2CCOCC2)ccn1 (configuration not stated),-29.4,-0.5,-24.7,-12.7
Cc1cc(=O)n2nc(N3CCC(C(=O)NCc4ccccc4)CC3)sc2n1,91.9,-1.7,3.8,0.7
Cc1ccccc1C(N)c1ccncc1 (configuration not stated),-0.9,0.1,-17.1,1.1
c1ccc(CC2CCN(Cc3ccccn3)CC2)cc1,342.8*,-41.4,-1.9,2.6
CC(C)CCNC(=O)C1CCN(S(=O)(=O)c2ccc3c(c2)CCC(=O)N3)CC1,3.9,·,84.5*,-0.7
